Consider 3 compounds from PubChem BioAssay (EPA / NIEHS).

Inconclusive results are not listed. Activity calls are given as the source filed them. Rule for the calls, unless noted: active = hit-call score of the fitted dose curve at least 0.9, where 1 is the maximum; inactive = score below 0.9.

Test [1] concerns the target Hepatocyte nuclear factor 3-beta (Homo sapiens) (UniProt Q9Y261). Nature of the test: ATG_FoxA2_CIS: Attagene CIS-FACTORIAL HepG2 Assay for human Forkhead box A2 (FOXA2) (AID 2282942). The following applies: HepG2 cis-reporter transcription factor activity, 24 h; actives raise or lower the signal. In a few lines: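 HepG2 transiently transfected with a multiplexed cis-promoter reporter library read endogenous FOXA2 activity. After 24 h compound exposure, reporter mRNA was quantified by RT-PCR, HpaI digestion and capillary electrophoresis. Bidirectional fit against DMSO.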

The target in test [2] is Heat shock factor protein 1 (Homo sapiens) (UniProt Q00613). Description: ATG_HSE_CIS: Attagene CIS-FACTORIAL HepG2 Assay for human Heat Shock Transcription Factor 1 (HSE) (AID 2282953). The conditions noted are these: HepG2 HSE cis-reporter, Attagene RNA transcription; actives raise or lower the signal. In a few lines:
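Read-out: fluorescence of reporter-specific RT-PCR fragments separated by capillary electrophoresis. HepG2 carrying transfected cis-element reporter units; 24 h dosing; activity fitted in both directions relative to DMSO baseline.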

Test [3] can be described thus: ATG_RORE_CIS: Attagene CIS-FACTORIAL HepG2 Assay for human RAR-related Orphan Receptor Element (RORE) (AID 2282959). The conditions noted are these: HepG2 Attagene cis-factorial RORE reporter, mRNA; actives raise or lower the signal. In a few lines: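 HepG2 cells carrying transiently transfected cis-regulated reporter units; RORE-driven reporter mRNA quantified 24 h post-dosing by RT-PCR, 6-FAM primer extension, HpaI digestion and capillary electrophoresis. Bidirectional fit versus DMSO.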

Test [4] is described as follows: ATG_Sox_CIS: Attagene CIS-FACTORIAL HepG2 Assay for human SRY-box transcription factor (SOX) (AID 2282960). The conditions noted are these: HepG2 Attagene cis-factorial SOX reporter, mRNA; actives raise or lower the signal. In a few lines: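 HepG2 cells transiently transfected with multiple cis-regulated reporter units, then dosed for 24 h. Reporter mRNA quantified by RT-PCR, fluorescent labelling, HpaI digestion and capillary electrophoresis; bidirectional fit versus DMSO.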

The target in test [5] is Transcription factor Sp1 (Homo sapiens) (UniProt P08047). Nature of the test: ATG_Sp1_CIS: Attagene CIS-FACTORIAL HepG2 Assay for human Specificity Protein 1 (Sp1) (AID 2282961). The following applies: HepG2 Sp1 cis-reporter transcription, actives raise or lower the signal. In a few lines: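 HepG2 cells transiently transfected with multiplexed cis-regulated reporter constructs, chemical exposure 24 h. Reporter mRNA quantified by RT-PCR with capillary electrophoresis; bidirectional fit relative to DMSO.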

A short description of test [6]: ATG_SREBP_CIS: Attagene CIS-FACTORIAL HepG2 Assay for human Sterol Regulatory Element Binding (SREBP) (AID 2282962). The following applies: HepG2 Attagene cis-factorial SREBP reporter, mRNA; actives raise or lower the signal. In a few lines:
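Endogenous factor activity is measured in HepG2 through multiplexed reporter units under cis-element control. Following a 24 h incubation, reporter transcripts are reverse-transcribed, PCR-amplified and sized by capillary electrophoresis; activity is fitted in both directions relative to DMSO.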

The target of test [7] is Signal transducer and activator of transcription 3 (Homo sapiens) (UniProt P40763). Nature of the test: ATG_STAT3_CIS: Attagene CIS-FACTORIAL HepG2 Assay for human Signal Transducer and Activator of Transcription 3 (STAT3) (AID 2282963). The conditions noted are these: HepG2, Attagene cis-factorial STAT3 reporter transcription; actives raise or lower the signal. In a few lines:
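HepG2, MRTU-transfected, 24 h dosing. RNA → RT → PCR → FAM label → HpaI → CE. Bidirectional fit vs DMSO.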

Test [8] can be described thus: ATG_TA_CIS: Attagene CIS-FACTORIAL HepG2 Assay for human TA Basal Promoter (AID 2282964). The following applies: HepG2 Attagene CIS-factorial TA basal promoter reporter; actives raise or lower the signal. In a few lines: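 Transfected HepG2, 24 h compound exposure; RNA → RT-PCR → FAM primer extension → HpaI cut → CE fluorescence. Gain/loss-of-signal fitted against DMSO negative control. Background-control readout.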

Test [9] in a line: ATG_TCF_b_cat_CIS: Attagene CIS-FACTORIAL HepG2 Assay for human T-Cell-Factor with beta-catenin (TCF/b-cat) (AID 2282965). The conditions noted are these: HepG2 TCF/beta-catenin cis-reporter transcription, actives raise or lower the signal. In a few lines:
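HepG2 cells transiently transfected with multiple cis-promoter-regulated reporter transcription units, so endogenous transcription factor activity is measured. Reporter mRNA read 24 hours after dosing by RT-PCR, fluorescent labelling and capillary electrophoresis; bidirectional fitting against DMSO.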

The nature of test [10]: ATG_TAL_CIS: Attagene CIS-FACTORIAL HepG2 Assay for human TAL Basal Promoter (AID 2282966).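 Note: background control endpoint measuring basal TAL promoter reporter mRNA not a specific factor.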 The following applies: HepG2 Attagene cis-factorial TAL promoter reporter; actives raise or lower the signal. In a few lines: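 Background-control endpoint: basal TAL promoter reporter transcripts in transiently transfected HepG2, measured 24 h after dosing. Read-out by RT-PCR with fluorescent primer extension and capillary electrophoresis; gain or loss of signal fitted relative to DMSO.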

The target in test [11] is Transcriptional activator Myb (Homo sapiens) (UniProt P10242). Nature of the test: ATG_Myb_CIS: Attagene CIS-FACTORIAL HepG2 Assay for human Myeloblastosis (Myb) Proto-Oncogene Transcription Factor (AID 2282986). The following applies: HepG2 Attagene CIS-FACTORIAL Myb reporter transcription; actives raise or lower the signal. In a few lines:
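Transiently transfected HepG2 cells carrying a multiplexed cis-promoter reporter set report endogenous Myb activity after 24 h compound exposure. Reporter mRNA is read by RT-PCR with capillary electrophoresis of fluorescent products, fitted bidirectionally against DMSO.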

Test [12] deals with Nuclear respiratory factor 1 (Homo sapiens) (UniProt Q16656). Nature of the test: ATG_NRF1_CIS: Attagene CIS-FACTORIAL HepG2 Assay for human Nuclear Respiratory Factor 1 (NRF1) Orphan Gene (AID 2282987). The conditions noted are these: HepG2 NRF1 cis-element reporter, Attagene multiplex; actives raise or lower the signal. In a few lines: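 HepG2 cells transiently transfected with multiple cis-regulated reporter units, exposed 24 h. Reporter mRNAs measured by RT-PCR, fluorescent labelling, HpaI digestion and capillary electrophoresis; bidirectional fitting against DMSO.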

The nature of test [13]: ATG_NFI_CIS: Attagene CIS-FACTORIAL HepG2 Assay for human Nuclear Factor I (NFI) (AID 2282989). The conditions noted are these: HepG2 cis-regulatory reporter, NFI response element transcription; actives raise or lower the signal. In a few lines: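 Read-out: reporter mRNA via RT-PCR plus capillary electrophoresis with fluorescence detection. Transiently transfected HepG2 (endogenous TF activity on cis promoters), 24 h compound exposure; gain or loss of signal fitted against DMSO.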

The target of test [14] is Myc proto-oncogene protein (Homo sapiens) (UniProt P01106). Nature of the test: ATG_Myc_CIS: Attagene CIS-FACTORIAL HepG2 Assay for human Myelocytomatosis (Myc) Proto-Oncogene Transcription Factor (AID 2282990). The conditions noted are these: HepG2, Attagene cis-reporter transcription factor activity; actives raise or lower the signal. In a few lines: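 HepG2 cells transiently transfected with multiple cis-promoter-driven reporter transcription units, so endogenous TF activity is read. After 24 h compound exposure, reporter mRNA was quantified by RT-PCR, 6-FAM labelling, HpaI digestion and capillary electrophoresis; bidirectional fit versus DMSO.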

Test [15] in a line: ATG_NRF2_ARE_CIS: Attagene CIS-FACTORIAL HepG2 Assay for human Nuclear Factor Erythroid 2 Related Factor 2 (NFR2) response to Antioxidant Response Elements (ARE) (AID 2282992).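 For AC50: reporter mRNA level measured by RT-PCR and capillary electrophoresis fluorescence.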 The following applies: HepG2 Attagene ARE/NRF2 reporter, transcription factor activity; actives raise or lower the signal. In a few lines: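 Endogenous transcription factor activity in human liver HepG2 cells is tracked via a cis-element-driven reporter within a multiplexed set. mRNA induction is read by RT-PCR and capillary electrophoresis after 24 h, with DMSO as baseline.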

The nature of test [16]: ATG_Oct_MLP_CIS: Attagene CIS-FACTORIAL HepG2 Assay for human Octamer-Binding Transcription Factor (Oct) (AID 2282993). The following applies: HepG2 Attagene cis-factorial Oct reporter, mRNA; actives raise or lower the signal. In a few lines:
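Read-out: reporter mRNA via RT-PCR plus capillary electrophoresis of 6-FAM-labelled fragments. Transiently transfected HepG2, 24 h exposure, endogenous TF activity on cis elements. Gain or loss of signal fitted relative to DMSO.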

Test [17] concerns the target Cellular tumor antigen p53 (Homo sapiens) (UniProt P04637). Description: ATG_p53_CIS: Attagene CIS-FACTORIAL HepG2 Assay for human p53 Transcription Factor (AID 2282994). The conditions noted are these: HepG2 p53 cis-element reporter, Attagene mRNA; actives raise or lower the signal. In a few lines: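 Steps: transfect HepG2 with multiplexed cis reporter constructs; dose chemicals 24 h; extract RNA, reverse-transcribe, PCR-amplify reporter sequences; FAM-label, HpaI-digest, resolve fragments by CE. Activity fitted both directions relative to DMSO.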

The target of test [18] is Nuclear receptor subfamily 1 group I member 2 (Homo sapiens) (UniProt O75469). Nature of the test: ATG_PXR_TRANS: Attagene TRANS-FACTORIAL HepG2 Assay for human Pregnane X Receptor (PXR) (AID 2283008; active = hit-call score of the fitted dose curve at least 0.9, where 1 is the maximum). In a few lines:
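HepG2 transfected (FuGene 6) with GAL4-UAS reporter units + PXR-Gal4 chimera; dosed 24 h. Total RNA → oligo(dT) RT → PCR → 6-FAM primer extension → HpaI cut → CE. Gain-of-signal vs DMSO.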

Test [19] in a line: ATG_XTT_Cytotoxicity: Cytotoxicity Assessment in the Attagene TRANS-FACTORIAL HepG2 Assay (AID 2283584; active = hit-call score of the fitted dose curve at least 0.9, where 1 is the maximum). In a few lines:
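Viability endpoint from XTT after 24 h chemical exposure of reporter-transfected human HepG2 liver cells; signal loss fitted relative to DMSO negative control.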

Test [20] can be described thus: ATG_VDRE_CIS: Attagene CIS-FACTORIAL HepG2 Assay for human Vitamin D Receptor Element (VDRE) (AID 2282968). The following applies: HepG2 VDRE cis-reporter transcription, actives raise or lower the signal. In a few lines: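 Steps: transfect HepG2 with multiple reporter transcription units; dose chemicals 24 h; isolate RNA; RT-PCR; label with 6-FAM primer extension; HpaI digest; capillary electrophoresis. Curves fitted both directions against DMSO.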

Chain of Heat shock factor protein 1 (Homo sapiens) (Q00613 whole entry, looked up, the tested form may be a part): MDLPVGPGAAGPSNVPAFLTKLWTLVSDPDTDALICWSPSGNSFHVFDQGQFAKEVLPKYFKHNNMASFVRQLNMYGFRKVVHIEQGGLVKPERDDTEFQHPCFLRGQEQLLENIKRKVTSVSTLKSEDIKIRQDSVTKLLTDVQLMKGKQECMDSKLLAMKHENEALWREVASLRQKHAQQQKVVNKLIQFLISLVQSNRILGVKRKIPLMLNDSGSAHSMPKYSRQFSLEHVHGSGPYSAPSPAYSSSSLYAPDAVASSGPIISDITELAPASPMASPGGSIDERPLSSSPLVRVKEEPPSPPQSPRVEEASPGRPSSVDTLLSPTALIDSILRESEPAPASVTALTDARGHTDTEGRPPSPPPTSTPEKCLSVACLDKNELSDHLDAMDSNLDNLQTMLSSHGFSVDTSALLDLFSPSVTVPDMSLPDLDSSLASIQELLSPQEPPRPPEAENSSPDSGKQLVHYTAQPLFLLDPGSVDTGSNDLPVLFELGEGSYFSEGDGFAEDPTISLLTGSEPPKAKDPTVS
Chain of Myc proto-oncogene protein (Homo sapiens) (P01106 whole entry, looked up): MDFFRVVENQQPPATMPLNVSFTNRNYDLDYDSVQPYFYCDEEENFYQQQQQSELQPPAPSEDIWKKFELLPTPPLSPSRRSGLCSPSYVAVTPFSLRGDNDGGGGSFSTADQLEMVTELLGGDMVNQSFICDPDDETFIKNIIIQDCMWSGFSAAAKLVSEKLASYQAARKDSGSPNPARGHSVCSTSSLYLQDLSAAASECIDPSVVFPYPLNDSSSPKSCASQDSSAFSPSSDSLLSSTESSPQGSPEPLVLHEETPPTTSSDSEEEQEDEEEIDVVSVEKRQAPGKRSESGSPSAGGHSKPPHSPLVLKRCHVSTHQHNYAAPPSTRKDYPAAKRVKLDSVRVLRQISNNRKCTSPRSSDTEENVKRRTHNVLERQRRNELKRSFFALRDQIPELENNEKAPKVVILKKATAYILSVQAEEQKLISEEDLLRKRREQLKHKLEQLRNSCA
Chain of Nuclear receptor subfamily 1 group I member 2 (Homo sapiens) (O75469 whole entry, looked up, the tested form may be a part): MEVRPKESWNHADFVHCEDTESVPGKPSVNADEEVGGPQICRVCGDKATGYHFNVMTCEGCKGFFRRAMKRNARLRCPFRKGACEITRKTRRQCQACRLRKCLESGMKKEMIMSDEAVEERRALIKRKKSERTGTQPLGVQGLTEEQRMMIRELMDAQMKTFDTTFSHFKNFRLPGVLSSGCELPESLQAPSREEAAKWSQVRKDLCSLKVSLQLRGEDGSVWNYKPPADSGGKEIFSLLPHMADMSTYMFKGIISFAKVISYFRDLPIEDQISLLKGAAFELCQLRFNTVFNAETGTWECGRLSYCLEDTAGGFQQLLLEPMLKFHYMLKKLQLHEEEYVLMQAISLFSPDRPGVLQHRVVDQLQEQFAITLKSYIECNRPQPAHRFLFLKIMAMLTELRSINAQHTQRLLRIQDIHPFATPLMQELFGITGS
Chain of Nuclear respiratory factor 1 (Homo sapiens) (Q16656 whole entry, looked up): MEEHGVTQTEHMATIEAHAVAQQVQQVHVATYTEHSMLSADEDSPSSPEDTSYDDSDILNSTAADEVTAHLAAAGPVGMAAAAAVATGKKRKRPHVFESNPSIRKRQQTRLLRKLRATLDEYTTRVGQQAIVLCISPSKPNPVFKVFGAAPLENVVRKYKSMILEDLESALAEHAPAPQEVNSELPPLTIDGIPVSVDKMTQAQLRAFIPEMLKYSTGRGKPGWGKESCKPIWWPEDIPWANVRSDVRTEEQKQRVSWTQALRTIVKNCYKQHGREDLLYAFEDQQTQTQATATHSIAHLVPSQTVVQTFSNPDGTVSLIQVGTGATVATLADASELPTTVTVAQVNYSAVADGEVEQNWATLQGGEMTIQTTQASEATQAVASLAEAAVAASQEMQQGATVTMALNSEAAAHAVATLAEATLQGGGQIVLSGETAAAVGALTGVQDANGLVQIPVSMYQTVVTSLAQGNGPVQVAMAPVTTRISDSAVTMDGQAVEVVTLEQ
Chain of Transcriptional activator Myb (Homo sapiens) (P10242 whole entry, looked up): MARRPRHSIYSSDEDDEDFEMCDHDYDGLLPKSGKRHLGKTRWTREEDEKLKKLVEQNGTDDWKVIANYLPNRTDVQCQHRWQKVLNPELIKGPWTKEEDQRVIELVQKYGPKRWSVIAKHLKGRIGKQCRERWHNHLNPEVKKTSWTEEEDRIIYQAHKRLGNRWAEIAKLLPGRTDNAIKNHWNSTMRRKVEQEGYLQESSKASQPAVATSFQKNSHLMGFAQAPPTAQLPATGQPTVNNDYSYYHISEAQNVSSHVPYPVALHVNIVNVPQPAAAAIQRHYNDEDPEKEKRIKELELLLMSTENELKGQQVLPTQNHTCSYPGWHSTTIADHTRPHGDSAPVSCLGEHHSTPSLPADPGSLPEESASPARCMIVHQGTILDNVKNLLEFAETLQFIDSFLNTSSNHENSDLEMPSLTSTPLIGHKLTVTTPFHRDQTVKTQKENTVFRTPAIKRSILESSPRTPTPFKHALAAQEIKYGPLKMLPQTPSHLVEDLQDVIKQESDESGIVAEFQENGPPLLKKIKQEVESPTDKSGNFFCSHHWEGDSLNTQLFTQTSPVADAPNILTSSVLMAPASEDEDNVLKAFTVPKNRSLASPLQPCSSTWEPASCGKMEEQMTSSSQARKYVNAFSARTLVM
Chain of Transcription factor Sp1 (Homo sapiens) (P08047 whole entry, looked up): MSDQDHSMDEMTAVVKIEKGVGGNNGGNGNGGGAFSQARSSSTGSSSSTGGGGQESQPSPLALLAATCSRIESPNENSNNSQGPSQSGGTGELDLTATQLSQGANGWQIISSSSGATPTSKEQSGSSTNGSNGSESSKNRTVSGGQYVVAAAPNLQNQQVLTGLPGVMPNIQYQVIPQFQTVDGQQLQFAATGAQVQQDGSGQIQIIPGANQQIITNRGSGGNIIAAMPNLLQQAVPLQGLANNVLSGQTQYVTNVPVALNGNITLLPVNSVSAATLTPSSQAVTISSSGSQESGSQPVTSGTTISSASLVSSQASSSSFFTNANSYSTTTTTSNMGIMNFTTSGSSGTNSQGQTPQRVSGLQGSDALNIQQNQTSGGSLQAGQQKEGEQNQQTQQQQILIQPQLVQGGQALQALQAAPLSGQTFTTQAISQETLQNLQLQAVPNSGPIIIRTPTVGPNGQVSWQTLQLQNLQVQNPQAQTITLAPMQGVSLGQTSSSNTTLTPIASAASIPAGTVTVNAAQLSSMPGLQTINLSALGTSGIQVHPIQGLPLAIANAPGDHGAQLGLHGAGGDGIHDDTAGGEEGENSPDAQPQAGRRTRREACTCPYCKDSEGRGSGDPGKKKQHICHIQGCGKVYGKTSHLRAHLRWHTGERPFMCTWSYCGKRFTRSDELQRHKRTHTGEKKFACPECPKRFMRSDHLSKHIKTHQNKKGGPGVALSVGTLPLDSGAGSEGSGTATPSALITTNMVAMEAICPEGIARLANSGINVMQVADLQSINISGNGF
Chain of Cellular tumor antigen p53 (Homo sapiens) (P04637 whole entry, looked up, the tested form may be a part): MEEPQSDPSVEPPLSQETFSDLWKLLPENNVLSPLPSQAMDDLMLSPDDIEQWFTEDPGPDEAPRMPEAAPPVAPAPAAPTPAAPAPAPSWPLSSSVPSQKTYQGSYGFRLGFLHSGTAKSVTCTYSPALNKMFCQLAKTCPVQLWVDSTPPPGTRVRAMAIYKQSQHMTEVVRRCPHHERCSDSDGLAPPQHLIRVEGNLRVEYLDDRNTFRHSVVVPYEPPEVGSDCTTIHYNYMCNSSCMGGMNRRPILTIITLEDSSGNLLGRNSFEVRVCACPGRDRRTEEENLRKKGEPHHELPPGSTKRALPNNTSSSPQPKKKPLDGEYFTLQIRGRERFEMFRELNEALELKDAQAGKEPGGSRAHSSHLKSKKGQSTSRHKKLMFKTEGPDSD
Chain of Hepatocyte nuclear factor 3-beta (Homo sapiens) (Q9Y261 whole entry, looked up): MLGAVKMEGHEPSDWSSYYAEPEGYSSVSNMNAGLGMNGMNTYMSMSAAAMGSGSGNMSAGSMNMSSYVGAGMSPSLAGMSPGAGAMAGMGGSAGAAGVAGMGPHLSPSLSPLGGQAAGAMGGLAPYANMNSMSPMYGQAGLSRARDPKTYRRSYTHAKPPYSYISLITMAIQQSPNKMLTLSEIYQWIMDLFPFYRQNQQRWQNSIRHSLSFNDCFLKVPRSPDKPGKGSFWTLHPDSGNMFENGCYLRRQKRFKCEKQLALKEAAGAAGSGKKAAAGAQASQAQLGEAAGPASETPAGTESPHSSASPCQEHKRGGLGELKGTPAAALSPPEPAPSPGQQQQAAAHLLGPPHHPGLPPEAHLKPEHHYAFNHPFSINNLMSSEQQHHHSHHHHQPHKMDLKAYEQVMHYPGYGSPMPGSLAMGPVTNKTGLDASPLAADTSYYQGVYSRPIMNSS
Chain of Signal transducer and activator of transcription 3 (Homo sapiens) (P40763 whole entry, looked up): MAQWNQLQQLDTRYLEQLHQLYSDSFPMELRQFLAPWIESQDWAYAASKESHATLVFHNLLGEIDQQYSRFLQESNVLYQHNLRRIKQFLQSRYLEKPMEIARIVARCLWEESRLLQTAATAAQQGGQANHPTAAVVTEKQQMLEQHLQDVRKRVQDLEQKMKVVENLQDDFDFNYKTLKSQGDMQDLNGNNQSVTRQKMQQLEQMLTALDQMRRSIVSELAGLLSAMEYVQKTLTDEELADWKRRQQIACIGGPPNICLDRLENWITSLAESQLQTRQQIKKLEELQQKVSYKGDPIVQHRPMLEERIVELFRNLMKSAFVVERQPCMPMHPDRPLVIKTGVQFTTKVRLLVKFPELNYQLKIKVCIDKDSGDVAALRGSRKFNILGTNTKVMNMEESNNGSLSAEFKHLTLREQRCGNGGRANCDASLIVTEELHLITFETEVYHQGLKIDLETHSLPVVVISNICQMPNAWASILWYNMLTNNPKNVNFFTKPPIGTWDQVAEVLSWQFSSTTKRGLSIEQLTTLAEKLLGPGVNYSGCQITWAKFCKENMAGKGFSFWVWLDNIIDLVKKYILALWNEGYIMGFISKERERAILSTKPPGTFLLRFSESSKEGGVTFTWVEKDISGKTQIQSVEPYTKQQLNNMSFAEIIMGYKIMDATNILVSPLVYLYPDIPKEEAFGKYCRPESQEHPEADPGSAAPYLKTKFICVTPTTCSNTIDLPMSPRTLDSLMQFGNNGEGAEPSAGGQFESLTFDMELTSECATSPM

`CC1=CCCC(C)(C)C12CCC(C)O2` (centres undefined): the result in test [1], in test [2], in [3], in [4], in test [5] and in test [6] was inactive. Besides, the compound was classed as inactive in test [7], in test [8], in test [9], in test [10], in test [11] and in test [12]. In addition, the compound was called inactive in test [13], in test [14], in test [16], in test [17] and in [19]. For the same compound, the results for the half-maximal activity concentration (AC50) in test [15] and in test [18] were 17.5 µM (active) and 2.53 µM (active), respectively.

Consider `[O-][n+]1ccc(Cl)cc1`, for which the call in test [1], in [2], in test [3], in [4], in test [5] and in test [6] was inactive. The compound was called inactive in [7], in test [8], in test [9], in [10], in test [20] and in test [11]. The compound was classed as inactive in [12], in [13], in test [14], in test [15], in [16] and in [17]. Moreover, the call in [18] and in [19] was inactive.

On to `c1ccc(CNc2ncnc3nc[nH]c23)cc1`, for which the call in [1], in [2], in [3], in test [4], in [5] and in [6] was inactive. The compound was called inactive in [7], in test [8], in test [9], in test [10], in [20] and in [11]. For the same compound, the result in test [12], in [13], in test [14], in test [15], in test [16] and in test [17] was inactive. Also, the call in [18] and in test [19] was inactive.
